Source: PubChem (National Center for Advancing Translational Sciences (NCATS))
GLS inh: inhibitors of human glutaminase (GLS); actives 0.21% (n = 410,000); Potency, µM (doses to about 45.5 µM), most hits filed as inhibitors; O94925; GLS enzymatic activity, qHTS titration
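Read-out is an Amplex red fluorescence increase coupled through glutamate oxidase and HRP, measured before and after 30 min room-temperature incubation. hKGA is in 45 mM KH2PO4 (pH 8.2) with 0.02% Tween-20; glutamine added as 1mM solution.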
Tb PGK inh: blocks T. brucei phosphoglycerate kinase; P07378; PGK/GAPDH coupled, Kinase-Glo luminescence, 60 min; Potency, µM (series often up to 57.5 µM), hits mostly inhibitors; actives 0.043% (n = 380,000); AID 602233; note: nearly all actives have a fitted effect of over 60% in size
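Recombinant glycosomal PGK reaction used 1,3-bisphosphoglycerate generated in-well by GAPDH (100nM final) in 100mM TEA pH 7.6, 5mM MgCl2, 0.01% Tween-20. After 60 minutes at room temperature, ATP was read by Kinase-Glo Plus luminescence end-point.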
GCN5L2 inh: GCN5L2 (KAT2A) acetyltransferase inhibition | GCN5L2 HAT assay, ThioGlo1 CoA-SH fluorescence | Q92830 | actives 0.21% (n = 390,000) | Potency, µM (doses to about 58.9 µM), usual class: inhibitors | AID 504327
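GCN5L2 (20nM final) in 50mM HEPES, 0.1mM EDTA pH 7.5, 0.01% Tween-20 was preincubated 15 min at room temperature with compound, then given ThioGlo1 (50uM), H3(1-25) peptide (75uM) and acetyl-CoA (70uM); CoA-thiol fluorescence (Ex340/Em540) was read at 0 and 20 min.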
USP2a block: USP2a (human) protease inhibition; USP2 core, Ub-CHOP2 coupled fluorogenic reporter, 485/531; AID 463254; Potency, µM (top dose mostly 38.3 µM), actives largely listed as inhibitors; O75604; actives 0.01% (n = 330,000)
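Cell-free coupled assay: 10nM USP2 core preincubated 30min RT with compound in Tris-HCl pH 8.0/CaCl2/CHAPS buffer, then 25nM Ub-CHOP2 and 25nM reporter substrate; fluorescence (Ex 485/Em 531) read after 60min RT, normalized to NEM inhibition, concentration-response curves fitted.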
Tb PFK inh: inhibitors of T. brucei phosphofructokinase; O15648; Potency, µM (titrated, usually from 57.5 µM), hits mostly inhibitors; actives 0.17% (n = 330,000); T. brucei PFK, ADP-Glo luminescence; note: nearly all actives have a fitted effect of over 60% in size
Target sequence (O15648 whole entry, looked up): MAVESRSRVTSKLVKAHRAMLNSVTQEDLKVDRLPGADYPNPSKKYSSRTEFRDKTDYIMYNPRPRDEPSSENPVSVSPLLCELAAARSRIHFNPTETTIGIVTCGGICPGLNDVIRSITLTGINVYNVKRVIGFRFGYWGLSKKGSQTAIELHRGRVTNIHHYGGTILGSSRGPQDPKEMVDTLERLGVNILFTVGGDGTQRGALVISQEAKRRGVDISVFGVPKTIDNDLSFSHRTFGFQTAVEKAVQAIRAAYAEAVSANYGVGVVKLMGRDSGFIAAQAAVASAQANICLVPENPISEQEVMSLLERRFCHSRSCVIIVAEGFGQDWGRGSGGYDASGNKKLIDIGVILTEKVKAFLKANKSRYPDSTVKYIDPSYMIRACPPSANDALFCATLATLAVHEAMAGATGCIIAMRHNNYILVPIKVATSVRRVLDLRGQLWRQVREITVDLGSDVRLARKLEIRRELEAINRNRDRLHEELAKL
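PFK 1.25 nM, F6P 0.5 mM, ATP 0.1 mM, 0.1 M TEA pH 8.0, 5 mM MgCl2, 0.01% Tween20, 0.1% BSA; 45 min RT. ADP-Glo readout. qHTS titration up to 57 uM; curves fitted, compounds curve-classed.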
Hits are given with their value; – = inactive; ? = inconclusive; · = not tested or not shown. Compounds with a hit are over-represented: about 0.52% of the library has one in this group of screens. Calls come from the whole dose curve; as a rule, active = well fitted curve in the direction sought with a large enough effect; inconclusive = small, poorly fitted or top-dose-only effect, or another doubt; inactive = no such curve, though single readings can be large; an effect the other way counts as inactive or inconclusive.

SMILES	GLS inh	Tb PGK inh	GCN5L2 inh	USP2a block	Tb PFK inh
CC1(C)Cc2c(cnn2-c2ccc(F)cc2)C(NC(=O)c2ccco2)C1 (stereo not drawn)	–	–	–	–	–
O=C(NOC(=O)c1ccccc1)c1ccccc1	–	–	35µM	–	–
O=C(c1ccco1)N1CCN(C(=O)c2cc(-c3ccncc3)nc3ccc(Br)cc23)CC1	–	–	·	·	·
CC(C)OCCCNC(=O)c1cc(S(=O)(=O)N2CCc3ccccc32)cn1C	–	–	0.794µM	–	–
CO/N=C(\C(=O)N[C@@H]1C(=O)N2C(C(=O)[O-])=C(C[n+]3cccc4c3CCCC4)CS[C@H]12)c1csc(N)n1	6.3µM	·	·	·	·
CCCCCCCCCCCCCCCCn1cc[n+](Cc2ccccc2)c1C	·	·	8.9µM	·	·
O=C1NC(=S)S/C1=C\c1ccc(SCc2ccccc2)o1	?	?	–	–	–
CCc1sc(C(C2C(=O)CC(C)(C)CC2=O)C2C(=O)CC(C)(C)CC2=O)cc1[N+](=O)[O-]	7.1µM	–	–	–	–
Cc1cc(NC(=O)CSCc2ccc([N+](=O)[O-])cc2)no1	–	–	–	–	–
COC(=O)c1cccc(C(=O)Nc2ccc(F)cc2)n1	–	–	15.8µM	–	–
O=C(O)c1cc(C(=O)O)cc(-c2ccc(/C=c3/sc4nc5ccccc5n4c3=O)o2)c1	–	?	–	–	–
Cc1ccc(OCc2ccc(C(=O)O)o2)cc1C	–	–	–	–	–
Cc1ccc(OCc2ccoc2C(=O)O)cc1C	17.8µM	?	–	–	–
C/C(=N/Nc1ccccc1C(=O)O)c1cccs1	13µM	–	–	–	–
OC[C@H]1O[C@@H](n2cnc3c2NC=NC[C@H]3O)C[C@@H]1O	–	·	·	·	·
O=C(NN1C(=O)/C(=C/C=C/c2ccccc2)SC1=S)c1ccncc1	–	–	–	–	–
O=C(Cn1cncn1)NCc1ccccc1Br	–	–	–	–	–
O=C(CCCN1C(=O)/C(=C\c2cccs2)SC1=S)Nc1ccc(O)cc1C(=O)O	–	–	–	–	–
O=C1CC(C(=O)N2CCN(c3ccccc3O)CC2)CN1Cc1ccccc1 (stereo not drawn)	5µM	–	–	–	–
Cc1ccc(NC(=O)Cc2ccc(-n3c(C)nc4cccnc43)cc2)c(Cl)c1	–	–	–	·	·
COc1cccc(C(=O)Nc2cccc(-c3cn4c(C)csc4n3)c2)c1OC	–	–	–	·	·
Cc1ccc(S(=O)(=O)c2c(C)cc(C)nc2Cl)cc1	11.2µM	–	–	–	–
CC1CCN(c2nn3c(=O)c(C(=O)NCCc4ccccc4)cnc3s2)CC1	–	–	–	·	·
O=C(CCO)c1ccc(O)cc1	7.94µM	?	–	–	?
Cn1nnnc1SCC1=C(C(=O)O)N2C(=O)[C@@H](NC(=O)[C@H](OC=O)c3ccccc3)[C@H]2SC1	22.4µM	·	·	·	·
SMILES	GLS inh	Tb PGK inh	GCN5L2 inh	USP2a block	Tb PFK inh
CCCCCCC(=O)O[C@@H]1CC[C@H]2[C@@H]3CCc4cc(O)ccc4[C@H]3CC[C@]12C	–	·	·	·	·
O=C(Nc1c2c(nn1-c1ccc(Cl)cc1)CS(=O)(=O)C2)c1ccc(Br)cc1	–	–	–	·	·
N#Cc1c(-c2ccccc2)cc(-c2ccccc2)nc1SCC(=O)Nc1ccc(Cl)cc1	–	–	–	·	·
Cc1ccc(C)c(S(=O)(=O)c2c(C)cc(C)nc2Cl)c1	–	–	–	–	–
CCOC(=O)CCC(=O)OC1C(OC2C(C)C(OC3CC(C)(OC)C(O)C(C)O3)C(C)C(=O)OC(CC)C(C)(O)C(O)C(C)C(=O)C(C)CC2(C)O)OC(C)CC1N(C)C (stereo not drawn)	–	·	·	·	·
CC(C)C[C@@H](CNCC(=O)[C@H](Cc1c[nH]c2ccccc12)NC(=O)c1[nH]cnc1C(=O)N[C@@H](C)CN)NC(=O)c1nc[nH]c1C(=O)N[C@@H](C)C(=O)O	–	–	·	·	·
COc1ccc(-c2nc3ccc(C4=C(C)CC(=O)NN4)cc3[nH]2)cc1	32µM	·	·	·	·
